Data published in the supplement of paper PMC10849652.
About 7,900 targets were measured; listed, in parts, are those with a hit and a random draw of the rest. About 0.6% of all pairs of compound and target were hits.

What was measured:
Assay in all cases: log2 fold change, soluble protein after heating vs DMSO (PISA); higher = thermal stabilisation; K562 cells, 10 uM, 30 min; active = over 0.2 and 3.5 SD of the protein, either way, in both replicates (recomputed)
[1] = compound: Cc1ccc(NC(=O)c2ccc(CN3CC[C@H](N(C)C)C3)c(C(F)(F)F)c2)cc1Nc1nccc(-c2cncnc2)n1 [bafetinib]
Outline: (§1)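 K562 cells (2×10^6 cells/mL) were treated with 10 μM compound for 30 min, and aliquots were heated for 3 min over 48°C-58°C. Pooled aliquots were extracted in PBS with 0.5% NP-40 at 4°C, and the supernatant after 21,000xg for 90 min was measured by TMTpro 16plex LC-MS/MS with channel sums equalised. Reported thermal stability, relative to control samples and from duplicates, is a log2 fold change.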

[2] = compound: Cc1cccc(CC(=O)N2CCc3c2ccc(-c2cn(C)c4ncnc(N)c24)c3F)n1
Outline: as §1

[3] = compound: Cc1cn(-c2cc(NC(=O)c3ccc(C)c(Nc4nccc(-c5cccnc5)n4)c3)cc(C(F)(F)F)c2)cn1 [nilotinib]
Outline: as §1

[4] = compound: Cc1nc(Nc2n[nH]c3c2CN(C(=O)N[C@H](CN(C)C)c2ccccc2)C3(C)C)c2sccc2n1
Outline: as §1

[5] = compound: Cc1nc(Nc2ncc(C(=O)Nc3c(C)cccc3Cl)s2)cc(N2CCN(CCO)CC2)n1 [dasatinib]
Outline: as §1

[6] = compound: Cc1ncc(-c2ccnc(Nc3ccc(S(C)(=O)=O)cc3)n2)n1C(C)C
Outline: as §1

[7] = compound: Cn1cc(-c2ccc3c(c2)CCN3C(=O)Cc2cccc(C(F)(F)F)c2)c2c(N)ncnc21
Outline: as §1

[8] = compound: Cn1cc(-c2ccc3nnc(C(F)(F)c4ccc5ncccc5c4)n3n2)cn1
Outline: as §1

[9] = compound: Cn1cncc1[C@@](N)(c1ccc(Cl)cc1)c1ccc2c(c1)c(-c1cccc(Cl)c1)cc(=O)n2C [tipifarnib]
Outline: as §1

[10] = compound: FC(F)(F)c1ccc(/C=C/c2nc(COc3ccc(CCCCn4ccnn4)cc3)co2)cc1 [mubritinib]
Outline: as §1

[11] = compound: NC(=O)Nc1cc(-c2cccc(F)c2)sc1C(=O)N[C@H]1CCCNC1
Outline: as §1

[12] = compound: NC(=O)c1cnc(N[C@@H]2CCCC[C@@H]2N)nc1Nc1cccc(-n2nccn2)c1
Outline: as §1

[13] = compound: NC1(c2ccc(-c3nc4ccn5c(=O)[nH]nc5c4cc3-c3ccccc3)cc2)CCC1
Outline: as §1

[14] = compound: NCC(=O)Nc1ccc(-n2nc(C(F)(F)F)cc2-c2ccc3c(ccc4ccccc43)c2)cc1
Outline: as §1

[15] = compound: Nc1ccccc1NC(=O)c1ccc(CNC(=O)OCc2cccnc2)cc1 [entinostat]
Outline: as §1

[16] = compound: O=C(CCCCCCC(=O)Nc1ccccc1)NO [vorinostat]
Outline: as §1

[17] = compound: O=C(CCCCCCNC(=O)c1cnc(N(c2ccccc2)c2ccccc2Cl)nc1)NO [citarinostat]
Outline: as §1

[18] = compound: O=C(O)c1ccc2c(c1)nc(Nc1cccc(Cl)c1)c1ccncc12 [silmitasertib]
Outline: as §1

[19] = compound: O=C1NC(=O)C(c2cnc3ccccn23)=C1c1cn2c3c(cc(F)cc13)CN(C(=O)N1CCCCC1)CC2
Outline: as §1

[20] = compound: c1cc(OCCN2CCCCC2)cc(-c2n[nH]c3ccc(-c4nnc[nH]4)cc23)c1
Outline: as §1

Measured: log2 fold change

XPNPEP3 (UniProt Q9NQH7)
inactive: [1] -0.06 | [2] 0.008 | [3] -0.034 | [4] 0.027 | [5] 0.021 | [6] -0.041 | [7] 0.092 | [8] -0.031 | [9] -0.065 | [10] 0.02 | [11] 0.034 | [12] -0.007 | [13] -0.074 | [14] 0 | [15] -0.024 | [16] -0.002 | [17] -0.007 | [18] -0.004 | [19] -0.02 | [20] -0.022

VPS33B (UniProt Q9H267)
inactive: [1] 0.01 | [2] 0.04 | [3] -0.056 | [4] -0.158 | [5] -0.209 | [6] 0.099 | [7] 0.017 | [8] -0.069 | [9] -0.107 | [10] 0.054 | [11] -0.013 | [12] -0.154 | [13] -0.118 | [14] -0.018 | [15] 0.094 | [16] 0.072 | [17] 0.076 | [18] -0.011 | [19] 0.017 | [20] -0.057

TUBAL3 (UniProt A6NHL2)
inactive: [1] 0.167 | [2] 0.049 | [3] -0.144 | [4] 0.027 | [5] 0.051 | [6] -0.029 | [7] 0.005 | [8] -0.095 | [9] -0.097 | [10] -0.01 | [11] 0 | [12] -0.082 | [13] -0.006 | [14] 0.031 | [15] 0.061 | [16] 0.037 | [17] -0.06 | [18] 0.087 | [19] 0.059 | [20] -0.291

TMEM63B (UniProt Q5T3F8)
Sequence of UniProt Q5T3F8 (Q5T3F8 whole entry, looked up): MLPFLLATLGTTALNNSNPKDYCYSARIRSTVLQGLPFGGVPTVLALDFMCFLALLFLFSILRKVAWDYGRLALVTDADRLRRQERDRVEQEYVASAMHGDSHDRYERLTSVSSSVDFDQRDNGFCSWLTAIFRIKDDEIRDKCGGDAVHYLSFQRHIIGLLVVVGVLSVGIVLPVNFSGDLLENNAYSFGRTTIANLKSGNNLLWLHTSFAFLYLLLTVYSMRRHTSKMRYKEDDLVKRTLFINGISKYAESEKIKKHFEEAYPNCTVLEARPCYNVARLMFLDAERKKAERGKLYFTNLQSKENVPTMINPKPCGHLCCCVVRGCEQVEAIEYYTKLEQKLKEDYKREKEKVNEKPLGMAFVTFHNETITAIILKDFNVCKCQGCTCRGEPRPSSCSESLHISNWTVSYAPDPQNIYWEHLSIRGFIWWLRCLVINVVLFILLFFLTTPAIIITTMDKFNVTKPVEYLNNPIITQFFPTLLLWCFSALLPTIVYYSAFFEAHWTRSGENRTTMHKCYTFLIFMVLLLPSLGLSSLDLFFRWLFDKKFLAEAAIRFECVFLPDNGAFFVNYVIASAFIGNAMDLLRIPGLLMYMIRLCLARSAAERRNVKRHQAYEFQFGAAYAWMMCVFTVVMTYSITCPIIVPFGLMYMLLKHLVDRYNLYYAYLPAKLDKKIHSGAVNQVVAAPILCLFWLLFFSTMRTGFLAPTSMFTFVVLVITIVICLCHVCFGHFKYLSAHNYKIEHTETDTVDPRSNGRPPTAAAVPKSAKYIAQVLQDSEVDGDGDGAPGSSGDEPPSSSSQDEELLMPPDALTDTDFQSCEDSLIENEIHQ
inactive: [1] 0.013 | [2] 0.002 | [3] -0.008 | [4] -0.021 | [5] 0.026 | [6] -0.061 | [7] 0.006 | [8] 0.004 | [9] 0.008 | [10] 0.047 | [11] 0.069 | [12] 0.059 | [13] -0.153 | [14] 0.052 | [15] 0.07 | [16] -0.008 | [17] -0.024 | [18] 0.001 | [19] -0.037 | [20] -0.021

WDR11 (UniProt Q9BZH6)
inactive: [1] 0.063 | [2] -0.067 | [3] -0.229 | [4] 0.051 | [5] 0.056 | [6] -0.121 | [7] -0.018 | [8] 0.046 | [9] 0.038 | [10] 0.051 | [11] 0.039 | [12] -0.164 | [13] -0.087 | [14] -0.192 | [15] -0.024 | [16] -0.007 | [17] -0.067 | [18] -0.025 | [19] -0.016 | [20] -0.036

TTC4 (UniProt O95801)
inactive: [1] 0.036 | [2] 0.116 | [3] -0.034 | [4] -0.094 | [5] -0.137 | [6] 0.003 | [7] 0.019 | [8] 0 | [9] -0.077 | [10] 0.061 | [11] -0.071 | [12] -0.047 | [13] -0.064 | [14] -0.073 | [15] 0.069 | [16] 0.077 | [17] 0.064 | [18] 0.074 | [19] -0.051 | [20] -0.014

TMEM120A (UniProt Q9BXJ8)
inactive: [2] -0.054 | [3] -0.009 | [4] -0.038 | [5] 0.046 | [6] -0.09 | [7] 0.053 | [8] 0.057 | [9] 0.011 | [10] 0.048 | [11] 0.229 | [12] 0.089 | [13] 0.058 | [14] 0.091 | [15] 0.002 | [16] 0.1 | [17] 0.252 | [18] -0.124 | [19] 0.185 | [20] 0.082
active: [1] 0.454

TXN2 (UniProt Q99757)
inactive: [1] -0.105 | [2] -0.104 | [3] 0.034 | [4] -0.005 | [5] 0.083 | [6] -0.048 | [7] 0.227 | [8] 0.013 | [9] 0.059 | [10] 0.009 | [11] -0.039 | [12] -0.009 | [13] 0.088 | [14] 0.049 | [15] 0.023 | [16] -0.072 | [17] 0.054 | [18] -0.072 | [19] -0.09 | [20] -0.036

TP53BP1 isoform 2 (UniProt Q12888)
Sequence of UniProt Q12888 (Q12888 whole entry, looked up): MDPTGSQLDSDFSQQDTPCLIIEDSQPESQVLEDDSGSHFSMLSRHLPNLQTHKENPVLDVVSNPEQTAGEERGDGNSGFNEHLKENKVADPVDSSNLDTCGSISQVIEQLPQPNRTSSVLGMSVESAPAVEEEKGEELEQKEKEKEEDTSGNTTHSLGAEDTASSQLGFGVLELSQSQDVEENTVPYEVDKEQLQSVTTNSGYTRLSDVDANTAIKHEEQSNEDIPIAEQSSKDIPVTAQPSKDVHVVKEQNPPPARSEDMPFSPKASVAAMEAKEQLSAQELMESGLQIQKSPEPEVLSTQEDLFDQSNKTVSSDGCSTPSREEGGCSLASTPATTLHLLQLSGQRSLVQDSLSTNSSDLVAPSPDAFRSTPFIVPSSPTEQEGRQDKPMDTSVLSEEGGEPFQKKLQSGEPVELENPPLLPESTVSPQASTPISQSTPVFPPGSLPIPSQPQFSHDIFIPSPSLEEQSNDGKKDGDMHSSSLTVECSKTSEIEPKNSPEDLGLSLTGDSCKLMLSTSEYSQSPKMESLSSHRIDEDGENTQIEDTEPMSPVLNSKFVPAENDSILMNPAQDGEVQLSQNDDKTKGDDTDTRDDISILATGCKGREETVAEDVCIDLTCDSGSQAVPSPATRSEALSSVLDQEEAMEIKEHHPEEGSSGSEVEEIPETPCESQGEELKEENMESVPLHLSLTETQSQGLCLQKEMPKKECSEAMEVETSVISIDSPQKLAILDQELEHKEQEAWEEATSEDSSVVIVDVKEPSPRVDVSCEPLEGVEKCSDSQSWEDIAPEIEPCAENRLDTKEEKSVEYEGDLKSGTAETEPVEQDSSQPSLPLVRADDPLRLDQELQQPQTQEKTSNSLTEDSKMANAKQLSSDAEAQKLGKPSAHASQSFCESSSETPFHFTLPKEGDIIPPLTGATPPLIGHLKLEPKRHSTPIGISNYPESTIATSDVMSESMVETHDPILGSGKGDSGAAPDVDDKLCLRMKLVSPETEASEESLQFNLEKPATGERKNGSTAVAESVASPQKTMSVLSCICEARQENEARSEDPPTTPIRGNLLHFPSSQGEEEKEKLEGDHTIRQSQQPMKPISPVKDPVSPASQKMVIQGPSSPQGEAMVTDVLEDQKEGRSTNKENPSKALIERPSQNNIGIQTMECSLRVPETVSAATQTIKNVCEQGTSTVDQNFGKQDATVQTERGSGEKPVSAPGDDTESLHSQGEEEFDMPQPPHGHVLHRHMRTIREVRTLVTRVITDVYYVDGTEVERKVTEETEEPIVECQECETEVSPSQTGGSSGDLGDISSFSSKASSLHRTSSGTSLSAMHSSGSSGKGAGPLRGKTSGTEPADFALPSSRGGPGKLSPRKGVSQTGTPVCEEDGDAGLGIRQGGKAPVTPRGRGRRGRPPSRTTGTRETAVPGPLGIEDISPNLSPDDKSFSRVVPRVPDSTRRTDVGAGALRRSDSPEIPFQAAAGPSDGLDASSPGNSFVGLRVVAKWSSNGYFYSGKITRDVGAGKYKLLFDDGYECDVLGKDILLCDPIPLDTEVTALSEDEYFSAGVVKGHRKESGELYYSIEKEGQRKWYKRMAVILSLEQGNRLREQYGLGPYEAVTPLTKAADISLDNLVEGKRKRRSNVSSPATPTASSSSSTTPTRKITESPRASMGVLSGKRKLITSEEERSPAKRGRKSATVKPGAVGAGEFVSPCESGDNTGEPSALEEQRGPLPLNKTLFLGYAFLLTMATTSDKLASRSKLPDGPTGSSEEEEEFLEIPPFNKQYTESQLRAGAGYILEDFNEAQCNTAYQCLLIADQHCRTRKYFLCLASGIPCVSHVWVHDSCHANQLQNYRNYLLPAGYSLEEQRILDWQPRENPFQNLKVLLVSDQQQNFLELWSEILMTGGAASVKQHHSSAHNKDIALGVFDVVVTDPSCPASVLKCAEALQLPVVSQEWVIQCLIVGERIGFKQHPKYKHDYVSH
inactive: [1] 0.004 | [2] 0.008 | [3] -0.001 | [4] -0.011 | [5] -0.009 | [6] -0.027 | [7] -0.064 | [8] -0.014 | [9] 0.016 | [10] -0.002 | [11] 0.014 | [12] -0.056 | [13] -0.072 | [14] -0.008 | [15] 0.018 | [16] 0.031 | [17] 0.074 | [18] 0.117 | [19] -0.035 | [20] -0.029

UBXN8 (UniProt O00124)
Sequence of UniProt O00124 (O00124 whole entry, looked up): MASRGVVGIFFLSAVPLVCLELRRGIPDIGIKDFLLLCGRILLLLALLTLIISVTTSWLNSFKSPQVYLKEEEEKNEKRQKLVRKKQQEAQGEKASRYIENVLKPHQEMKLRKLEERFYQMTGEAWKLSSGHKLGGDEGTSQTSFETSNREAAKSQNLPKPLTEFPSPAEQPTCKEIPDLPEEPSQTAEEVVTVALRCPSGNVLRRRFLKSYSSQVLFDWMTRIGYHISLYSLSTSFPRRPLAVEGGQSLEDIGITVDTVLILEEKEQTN
inactive: [1] -0.112 | [2] -0.086 | [5] -0.056 | [7] 0.017 | [8] -0.439 | [9] 0.048 | [11] -0.139 | [12] -0.103 | [14] -0.344 | [15] 0.046 | [16] -0.055 | [17] 0.037 | [19] -0.05 | [20] -0.143

WDR46, A0A0G2JJL1
inactive: [1] 0.339 | [3] -0.094 | [4] 0.202 | [5] 0.381 | [6] 0.105 | [9] 0.171 | [10] -0.051 | [11] 0.222 | [13] 0.515 | [14] 0.146 | [15] -0.113 | [17] -0.163 | [18] 0.247 | [19] 0.284 | [20] 0.013

TOM1L2 (UniProt Q6ZVM7)
inactive: [3] -0.047 | [4] -0.127 | [5] -0.091 | [6] -0.125 | [7] 0.028 | [11] 0.089 | [12] -0.136 | [14] -0.098 | [15] 0.036 | [19] -0.043

WARS1 (UniProt G3V3P2)
inactive: [1] -0.076 | [11] -0.196 | [15] -0.074

TUBA4A (UniProt C9JJQ8)
inactive: [1] 0.116 | [5] -0.082 | [7] 0.012 | [9] 0.047 | [11] -0.035 | [14] 0.053 | [15] 0.093 | [17] 0.039 | [20] 0.206

WARS1 (UniProt G3V227)
inactive: [1] 0 | [5] -0.164 | [7] -0.42 | [12] 0.045 | [14] -0.115 | [19] -0.084

UTP3 (UniProt Q9NQZ2)
active: [1] 0.689
inactive: [2] -0.048 | [5] 0.168 | [7] -0.208 | [8] -0.132 | [9] 0.212 | [10] -0.228 | [11] 0.093 | [12] 0.074 | [13] 0.286 | [14] 0.087 | [15] -0.019 | [16] -0.06 | [17] -0.107 | [18] 0.095 | [19] 0.103 | [20] -0.41

UBE3B (UniProt Q7Z3V4)
Sequence of UniProt Q7Z3V4 (Q7Z3V4 whole entry, looked up): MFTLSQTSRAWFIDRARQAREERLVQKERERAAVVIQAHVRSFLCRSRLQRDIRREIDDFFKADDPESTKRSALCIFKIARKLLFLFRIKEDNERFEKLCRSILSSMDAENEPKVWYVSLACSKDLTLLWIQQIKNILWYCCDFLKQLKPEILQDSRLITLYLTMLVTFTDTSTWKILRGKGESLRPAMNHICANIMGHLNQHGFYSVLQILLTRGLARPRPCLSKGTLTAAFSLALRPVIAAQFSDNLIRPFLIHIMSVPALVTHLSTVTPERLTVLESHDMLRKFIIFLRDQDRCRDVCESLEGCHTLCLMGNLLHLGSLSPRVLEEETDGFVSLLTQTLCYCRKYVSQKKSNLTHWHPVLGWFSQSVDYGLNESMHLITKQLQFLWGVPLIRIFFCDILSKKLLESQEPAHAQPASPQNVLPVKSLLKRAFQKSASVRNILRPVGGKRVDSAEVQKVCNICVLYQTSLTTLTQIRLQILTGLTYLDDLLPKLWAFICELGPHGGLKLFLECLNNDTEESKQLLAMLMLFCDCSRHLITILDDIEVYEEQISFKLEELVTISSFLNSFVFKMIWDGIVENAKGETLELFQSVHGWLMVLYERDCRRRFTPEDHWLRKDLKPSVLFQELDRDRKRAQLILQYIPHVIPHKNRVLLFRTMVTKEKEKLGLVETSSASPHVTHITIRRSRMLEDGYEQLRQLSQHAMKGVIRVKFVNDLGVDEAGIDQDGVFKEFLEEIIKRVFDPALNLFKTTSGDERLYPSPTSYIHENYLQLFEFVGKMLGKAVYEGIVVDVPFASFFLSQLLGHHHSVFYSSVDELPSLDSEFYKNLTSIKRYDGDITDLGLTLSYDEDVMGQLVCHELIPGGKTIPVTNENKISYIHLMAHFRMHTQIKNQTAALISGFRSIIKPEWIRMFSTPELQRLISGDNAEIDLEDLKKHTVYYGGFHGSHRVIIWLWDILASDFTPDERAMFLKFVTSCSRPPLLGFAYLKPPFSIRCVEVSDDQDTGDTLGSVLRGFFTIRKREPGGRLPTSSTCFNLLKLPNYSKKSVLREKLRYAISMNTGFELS
inactive: [1] -0.134 | [3] 0.072 | [4] 0.03 | [5] -0.028 | [6] 0.116 | [7] -0.062 | [8] 0.103 | [9] -0.112 | [11] 0.034 | [12] -0.043 | [15] -0.046 | [19] -0.037

TTC26
inactive: [1] -0.04 | [8] 0.04 | [14] 0.006

WARS1 (UniProt G3V5U1)
inactive: [1] -0.569 | [10] -0.161 | [11] -0.609 | [13] -0.142 | [15] -0.218 | [17] -0.608 | [18] 0.297 | [19] -0.761 | [20] -0.083

TTC33 (UniProt Q6PID6)
Sequence of UniProt Q6PID6 (Q6PID6 whole entry, looked up): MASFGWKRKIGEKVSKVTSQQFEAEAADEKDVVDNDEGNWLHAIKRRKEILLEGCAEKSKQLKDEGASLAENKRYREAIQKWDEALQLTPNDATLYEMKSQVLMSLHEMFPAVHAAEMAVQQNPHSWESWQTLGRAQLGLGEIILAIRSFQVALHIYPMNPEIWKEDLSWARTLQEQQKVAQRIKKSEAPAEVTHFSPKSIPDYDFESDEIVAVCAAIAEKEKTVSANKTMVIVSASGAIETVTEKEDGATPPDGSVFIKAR
inactive: [1] 0.049 | [2] 0.181 | [5] 0.043 | [7] -0.084 | [8] -0.069 | [9] -0.03 | [10] 0.113 | [11] -0.1 | [12] -0.158 | [13] -0.197 | [14] -0.133 | [15] -0.123 | [16] -0.072 | [17] -0.038 | [18] 0.151 | [19] -0.08 | [20] 0.003

WARS1 (UniProt G3V339)
inactive: [19] -0.387

TXNRD1 isoform 7 (UniProt Q16881)
Sequence of UniProt Q16881 (Q16881 whole entry, looked up): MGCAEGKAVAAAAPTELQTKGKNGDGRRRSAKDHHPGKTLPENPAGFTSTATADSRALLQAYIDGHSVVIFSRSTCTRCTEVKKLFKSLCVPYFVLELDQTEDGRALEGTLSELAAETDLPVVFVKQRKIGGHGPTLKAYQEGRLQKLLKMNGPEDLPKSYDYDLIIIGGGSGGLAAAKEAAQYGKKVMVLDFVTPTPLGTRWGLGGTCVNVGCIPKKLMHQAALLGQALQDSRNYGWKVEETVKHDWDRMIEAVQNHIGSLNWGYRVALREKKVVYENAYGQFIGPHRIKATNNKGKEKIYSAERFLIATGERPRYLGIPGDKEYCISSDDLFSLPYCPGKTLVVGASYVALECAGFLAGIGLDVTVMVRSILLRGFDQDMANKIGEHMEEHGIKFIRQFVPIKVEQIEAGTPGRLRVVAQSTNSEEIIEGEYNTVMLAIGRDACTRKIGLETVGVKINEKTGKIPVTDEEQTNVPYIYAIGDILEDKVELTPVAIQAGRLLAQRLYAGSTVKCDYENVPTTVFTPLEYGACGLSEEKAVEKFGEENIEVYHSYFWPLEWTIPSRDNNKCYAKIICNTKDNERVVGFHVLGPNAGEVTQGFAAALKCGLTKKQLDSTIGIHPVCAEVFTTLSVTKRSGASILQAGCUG
inactive: [1] -0.124 | [2] 0.001 | [5] -0.052 | [9] -0.051 | [11] -0.083 | [14] -0.214 | [15] 0.065 | [16] 0.21 | [17] -0.171 | [19] -0.227 | [20] 0.171
